Residue numbers refer to the chain shown, from its start. In all, about 16,000 sequences were measured (“ka relative to ugcaugu”: median about 0.096, highest 2% from about 0.35 on). What follows is part of a selection rich in the highest values, with near analogues and random picks from the rest.
T1: RBFOX1 RRM RbFoxmut (Fox-RRM*) (Homo sapiens, UniProt Q9NWB1 109-208, R118D;E147R;N151S;E152T)
T1 sequence: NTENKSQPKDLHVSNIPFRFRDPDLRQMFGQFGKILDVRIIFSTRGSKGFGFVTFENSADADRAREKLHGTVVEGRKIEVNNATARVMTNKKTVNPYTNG

B1: GUGAGUC (DNA:RNA)
RNA: GGGAGACCGGAAUUCAGAUUGUCCGUGAGUCUUAAAUCCCGUCGUAGCCACCA
DNA 1: CAATCTGAATTCCGGTCTCCC
DNA 2: TGGTGGCTACGACGGGATT
B2: UUCUCUG (DNA:RNA)
RNA: B1 RNA with G25U, G27C, A28U, G29C, C31G
DNA 1: CAATCTGAATTCCGGTCTCCC
DNA 2: TGGTGGCTACGACGGGATT
B3: UUAUUAA (DNA:RNA)
RNA: B1 RNA with G25U, G27A, A28U, G29U, U30A, C31A
DNA 1: CAATCTGAATTCCGGTCTCCC
DNA 2: TGGTGGCTACGACGGGATT
B4: UCGAGUG (DNA:RNA)
RNA: B1 RNA with G25U, U26C, C31G
DNA 1: CAATCTGAATTCCGGTCTCCC
DNA 2: TGGTGGCTACGACGGGATT
B5: CUUGCGU (DNA:RNA)
RNA: B1 RNA with G25C, G27U, A28G, G29C, U30G, C31U
DNA 1: CAATCTGAATTCCGGTCTCCC
DNA 2: TGGTGGCTACGACGGGATT
B6: AGCACGA (DNA:RNA)
RNA: B1 RNA with G25A, U26G, G27C, G29C, U30G, C31A
DNA 1: CAATCTGAATTCCGGTCTCCC
DNA 2: TGGTGGCTACGACGGGATT
B7: CUGCUGC (DNA:RNA)
RNA: B1 RNA with G25C, A28C, G29U, U30G
DNA 1: CAATCTGAATTCCGGTCTCCC
DNA 2: TGGTGGCTACGACGGGATT
B8: UGCUUGU (DNA:RNA)
RNA: GGGAGACCGGAAUUCAGAUUGUCCUGCUUGUUUAAAUCCCGUCGUAGCCACCA
DNA 1: CAATCTGAATTCCGGTCTCCC
DNA 2: TGGTGGCTACGACGGGATT
B9: UGCUUGC (DNA:RNA)
RNA: B8 RNA with U31C
DNA 1: CAATCTGAATTCCGGTCTCCC
DNA 2: TGGTGGCTACGACGGGATT
B10: CCCCUGC (DNA:RNA)
RNA: B8 RNA with U25C, G26C, U28C, U31C
DNA 1: CAATCTGAATTCCGGTCTCCC
DNA 2: TGGTGGCTACGACGGGATT
B11: CUGCUUG (DNA:RNA)
RNA: B1 RNA with G25C, A28C, G29U, C31G
DNA 1: CAATCTGAATTCCGGTCTCCC
DNA 2: TGGTGGCTACGACGGGATT
B12: UGCUGCU (DNA:RNA)
RNA: B8 RNA with U29G, G30C
DNA 1: CAATCTGAATTCCGGTCTCCC
DNA 2: TGGTGGCTACGACGGGATT
B13: UUACGGC (DNA:RNA)
RNA: B1 RNA with G25U, G27A, A28C, U30G
DNA 1: CAATCTGAATTCCGGTCTCCC
DNA 2: TGGTGGCTACGACGGGATT
B14: UUCGUUU (DNA:RNA)
RNA: B8 RNA with G26U, U28G, G30U
DNA 1: CAATCTGAATTCCGGTCTCCC
DNA 2: TGGTGGCTACGACGGGATT
B15: AAGUGAC (DNA:RNA)
RNA: B1 RNA with G25A, U26A, A28U, U30A
DNA 1: CAATCTGAATTCCGGTCTCCC
DNA 2: TGGTGGCTACGACGGGATT
B16: GAUGAAA (DNA:RNA)
RNA: B1 RNA with U26A, G27U, A28G, G29A, U30A, C31A
DNA 1: CAATCTGAATTCCGGTCTCCC
DNA 2: TGGTGGCTACGACGGGATT
B17: ACAUGUU (DNA:RNA)
RNA: B1 RNA with G25A, U26C, G27A, A28U, C31U
DNA 1: CAATCTGAATTCCGGTCTCCC
DNA 2: TGGTGGCTACGACGGGATT
B18: CCGCCUC (DNA:RNA)
RNA: B1 RNA with G25C, U26C, A28C, G29C
DNA 1: CAATCTGAATTCCGGTCTCCC
DNA 2: TGGTGGCTACGACGGGATT
B19: GGUGAUG (DNA:RNA)
RNA: B1 RNA with U26G, G27U, A28G, G29A, C31G
DNA 1: CAATCTGAATTCCGGTCTCCC
DNA 2: TGGTGGCTACGACGGGATT
B20: GCGUGAA (DNA:RNA)
RNA: B1 RNA with U26C, A28U, U30A, C31A
DNA 1: CAATCTGAATTCCGGTCTCCC
DNA 2: TGGTGGCTACGACGGGATT
B21: GUGACCG (DNA:RNA)
RNA: B1 RNA with G29C, U30C, C31G
DNA 1: CAATCTGAATTCCGGTCTCCC
DNA 2: TGGTGGCTACGACGGGATT
B22: GUCGUGA (DNA:RNA)
RNA: B8 RNA with U25G, G26U, U28G, U31A
DNA 1: CAATCTGAATTCCGGTCTCCC
DNA 2: TGGTGGCTACGACGGGATT
B23: GUGACUG (DNA:RNA)
RNA: B1 RNA with G29C, C31G
DNA 1: CAATCTGAATTCCGGTCTCCC
DNA 2: TGGTGGCTACGACGGGATT
B24: GGUGAUU (DNA:RNA)
RNA: B1 RNA with U26G, G27U, A28G, G29A, C31U
DNA 1: CAATCTGAATTCCGGTCTCCC
DNA 2: TGGTGGCTACGACGGGATT
B25: GGUGUGA (DNA:RNA)
RNA: B8 RNA with U25G, C27U, U28G, U31A
DNA 1: CAATCTGAATTCCGGTCTCCC
DNA 2: TGGTGGCTACGACGGGATT
B26: GUGAUCG (DNA:RNA)
RNA: B1 RNA with G29U, U30C, C31G
DNA 1: CAATCTGAATTCCGGTCTCCC
DNA 2: TGGTGGCTACGACGGGATT
B27: UUGACUG (DNA:RNA)
RNA: B1 RNA with G25U, G29C, C31G
DNA 1: CAATCTGAATTCCGGTCTCCC
DNA 2: TGGTGGCTACGACGGGATT
B28: GUGAUUC (DNA:RNA)
RNA: B1 RNA with G29U
DNA 1: CAATCTGAATTCCGGTCTCCC
DNA 2: TGGTGGCTACGACGGGATT
B29: GUGAUUG (DNA:RNA)
RNA: B1 RNA with G29U, C31G
DNA 1: CAATCTGAATTCCGGTCTCCC
DNA 2: TGGTGGCTACGACGGGATT
B30: GUGAAUC (DNA:RNA)
RNA: B1 RNA with G29A
DNA 1: CAATCTGAATTCCGGTCTCCC
DNA 2: TGGTGGCTACGACGGGATT

Each binder was assayed against T1, RBFOX1 RRM RbFoxmut (Fox-RRM*) (assay: EMSA; HiTS-Eq, 1 nM pool, 10 min; buffer printed only for the single-RNA assays: 10 mM Tris pH 7.5, 150 mM NaCl, 3.4 mM EDTA, 0.001% NP-40, 30 C). Settings: tags: His6 N-terminal (pET28a); label: 5' 32P.
Summary of the method: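 Relative association constants, normalised to the cognate motif, were derived by comparing read counts of each RNA species with those of the control reaction. The RNA sequenced was the free fraction, separated by 8% native PAGE after a 10 min equilibration in 50 µL of 1 nM 5′-radiolabelled RNA (7 randomized nucleotides) with increasing concentrations of purified wild-type or mutant RbFox RRM.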

Binder | binding signal
B1 | 0.138 KA relative to UGCAUGU
B2 | 0.0908 KA relative to UGCAUGU
B3 | 0.0751 KA relative to UGCAUGU
B4 | 0.167 KA relative to UGCAUGU
B5 | 0.154 KA relative to UGCAUGU
B6 | 0.141 KA relative to UGCAUGU
B7 | 0.126 KA relative to UGCAUGU
B8 | 0.428 KA relative to UGCAUGU
B9 | 0.264 KA relative to UGCAUGU
B10 | 0.0955 KA relative to UGCAUGU
B11 | 0.423 KA relative to UGCAUGU
B12 | 0.12 KA relative to UGCAUGU
B13 | 0.0823 KA relative to UGCAUGU
B14 | 0.112 KA relative to UGCAUGU
B15 | 0.0758 KA relative to UGCAUGU
B16 | 0.0758 KA relative to UGCAUGU
B17 | 0.127 KA relative to UGCAUGU
B18 | 0.0617 KA relative to UGCAUGU
B19 | 0.412 KA relative to UGCAUGU
B20 | 0.119 KA relative to UGCAUGU
B21 | 0.162 KA relative to UGCAUGU
B22 | 0.126 KA relative to UGCAUGU
B23 | 0.387 KA relative to UGCAUGU
B24 | 0.0776 KA relative to UGCAUGU
B25 | 0.112 KA relative to UGCAUGU
B26 | 0.32 KA relative to UGCAUGU
B27 | 0.243 KA relative to UGCAUGU
B28 | 0.159 KA relative to UGCAUGU
B29 | 0.454 KA relative to UGCAUGU
B30 | 0.42 KA relative to UGCAUGU

Reference: paper PMC9911399, “Two distinct binding modes provide the RNA-binding protein RbFox with extraordinary sequence specificity”
